Assay outcomes: PubChem, National Center for Advancing Translational Sciences (NCATS)
This is a sample that favours compounds with a hit; in the whole collection about 2.2% have one here.
TDP43 rescue: qHTS of TDP-43 Inhibitors. TDP-43 expressing yeast growth rescue, BacTiter-Glo, 24 h. Potency, µM (highest dose often 46.1 µM), hits mostly activators. 410,000 tested, 1.8% active; further: nearly all actives have a fitted effect of over 50% in size
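Yeast expressing TDP-43 (pregrown in raffinose, seeded at OD600=0.02 in galactose medium) exposed to compounds 24 hr at 30 deg C. Growth read by BacTiter-Glo luminescence; rescue of toxicity appears as increased signal.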
Mito fusion act: qHTS Assay for Small Molecule Inhibitors of Mitochondrial Division or Activators of Mitochondrial Fusion; S. cerevisiae fusion-defective mutant growth rescue, CellTiterGlo 48 h; Potency, µM (series often up to 46.1 µM), actives largely listed as activators; 320,000 tested, 0.23% active; further: nearly all actives have a fitted effect of over 45% in size
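Read-out: ATP-based luminescence (CellTiterGlo, 10 min ambient) reporting growth of fusion-defective ts yeast after 48 hours at 37C on glycerol/ethanol YPEG medium in the presence of compound.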
ERG-DNA inh: qHTS for Small Molecule Inhibitors of the ERG Ets/DNA interaction; Potency, µM (doses to about 76.9 µM), usual class: inhibitors; AID 624246, 2012; Transcriptional regulator ERG (Homo sapiens), P11308; 370,000 tested, 0.028% active; fluorescence polarization, His-ERG Ets domain / labelled DNA; active means well fitted inhibition curve with a large enough effect in the polarisation, with a control signal flat; inconclusive means small, poorly fitted or top-dose-only effect, or effect the other way, or a change in a side signal; inactive means no such curve, though single readings can be large or run the other way; the % refers to the polarisation;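 further: polarization taken with two DNA probes labelled with fluorescein and Texas red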
Target sequence (P11308 whole entry, looked up, the tested form may be a part): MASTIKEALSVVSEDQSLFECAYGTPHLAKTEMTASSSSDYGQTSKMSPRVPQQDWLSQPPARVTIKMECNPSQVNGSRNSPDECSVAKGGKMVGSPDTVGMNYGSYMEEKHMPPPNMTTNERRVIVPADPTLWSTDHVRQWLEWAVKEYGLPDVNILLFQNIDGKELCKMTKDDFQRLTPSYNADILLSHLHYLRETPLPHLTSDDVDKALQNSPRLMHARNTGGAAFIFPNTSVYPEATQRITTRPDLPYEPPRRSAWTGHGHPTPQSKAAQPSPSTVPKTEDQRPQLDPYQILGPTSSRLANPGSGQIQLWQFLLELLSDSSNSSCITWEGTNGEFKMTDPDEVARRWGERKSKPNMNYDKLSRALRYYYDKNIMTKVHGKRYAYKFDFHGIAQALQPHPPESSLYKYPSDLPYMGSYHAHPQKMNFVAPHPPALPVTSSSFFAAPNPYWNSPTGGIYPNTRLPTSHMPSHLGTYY
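His-tagged ERG Ets domain (1 uM in the protein solution; 300mM KCl, 50mM Tris-HCl, 1mM EDTA, 1mM DTT, pH 7.5) received compound, then a probe mix of 5 nM fluorescein-DNA and 100nM Texas-615-DNA. Fluorescence polarization was read for both dyes.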
FUS suppressor: qHTS for Suppressors of FUS Proteinopathy: Primary screen using FUS-linked yeast assay | S. cerevisiae FUS-expressing, growth rescue, OD600, 24 h | Potency, µM (series often up to 76.6 µM), usual class: activators | 390,000 tested, 0.24% active; further: nearly all actives have a fitted effect of over 55% in size
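Yeast expressing FUS under galactose induction, OD 0.005 in 2% galactose medium; compounds in a dilution series, 24 h at 30C. Growth rescue by absorbance at 600 nm; CP55940 positive control, DMSO negative.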
aSyn yeast inh: qHTS of alpha-syn Inhibitors; Potency, µM (highest dose often 46.1 µM), hits mostly activators; Yeast expressing alpha-synuclein, growth rescue, BacTiter-Glo, 24 h; 370,000 tested, 0.14% active; further: nearly all actives have a fitted effect of over 65% in size
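Galactose-induced alpha-syn yeast (OD600=0.02, raffinose-pregrown) + pinned cpd, 24 hr, 30 deg C; growth by BacTiter-Glo luminescence. Growth restoration scores as activation.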
Abeta rescue: qHTS for compounds that reverse cellular toxicity of Amyloid beta (A-beta) peptide in yeast: Primary Screen | 410,000 tested, 0.063% active | Potency, µM (top dose mostly 46.1 µM), usual class: activators | yeast expressing A-beta42, growth rescue, OD600, 48 h; response scale: 0% DMSO, 100% iron-clioquinol control; further: nearly all actives have a fitted effect of over 55% in size
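Yeast A-beta toxicity model in growth medium with pinned compounds, 48 h at 30 C; growth read as absorbance at 600 nm. Normalized to FeCl3/clioquinol equimolar mix (positive) and DMSO (negative).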
Hits are given with their value; i = inactive; ? = inconclusive; nt = not tested or not shown; ! = not active in a repeat; [ ] = dose if it differs, or a comment. Unless noted, the call rests on the fitted dose curve; in most records, active means well fitted curve in the direction sought with a large enough effect; inconclusive means small, poorly fitted or top-dose-only effect, or another doubt; inactive means no such curve, though single readings can be large; an effect the other way counts as inactive or inconclusive.

SMILES	TDP43 rescue	Mito fusion act	ERG-DNA inh	FUS suppressor	aSyn yeast inh	Abeta rescue
COc1cccc(CN2C(=O)[C@@H]3Cc4c([nH]c5ccccc45)C(C)(C)N3C2=O)c1	nt	nt	nt	?	nt	10µM
Cc1ccc(-c2nc(=Nc3c(C)cc(C)cc3C)sn2-c2ccccc2)cc1	nt	nt	nt	nt	i	nt
CCCn1c(=O)c2c(nc3n2CCN3c2ccc(C)cc2)n(C)c1=O	i	nt	i	i	nt	i
Cc1cc(Cl)ccc1OCC(=O)Nc1ccccc1CO	i	i	i	i	i	i
CC(=O)c1ccc([C@H](O)[C@H](C)C(=O)N(C)c2ccccc2)cc1	nt	nt	nt	i	nt	nt
O=C(Cn1nc(-c2ccccc2)ccc1=O)NCCc1ccccc1F	nt	nt	nt	i	nt	nt
CCOc1ccccc1NC(C)C(=O)Nc1cc(C(F)(F)F)ccc1N1CCOCC1 (centres undefined)	13µM	?	nt	nt	i	i
CNC(=O)C(=O)Nc1ccc2c(c1)N(S(=O)(=O)c1cccs1)CCC2	16µM	i	i	i	i	i
COc1cc(-c2cc(NC=O)c3ncc(-c4ccc(C(C)=O)cc4)n3c2)ccc1O	i	nt	nt	?	i	i
C[C@]12CC[C@H](O)CC1=CCC1C2CC[C@@]2(C)C1CC[C@@H]2NCc1ccccc1 (some centres undefined)	1.1µM	nt	nt	i	i	i
CC1CCN(C(=O)CSc2ccc(-c3ccccc3)nn2)CC1	18µM	i	i	i	i	i
Cc1cccc(C(c2sc3nc(-c4ccco4)nn3c2O)N2CCN(c3ccccc3F)CC2)c1 (centres undefined)	i	nt	i	i	nt	i
Nc1cc2c(cc1C(=O)c1cccc(Br)c1)OCCO2	14µM	i	i	i	i	i
Clc1ccccc1-c1ccc2ncnc(NCc3ccc4c(c3)OCO4)c2c1	nt	?	nt	i	nt	i
COc1ccc(NC(=O)C2=C(C)C(=O)OC23CCC(C)CC3)c(OC)c1 (centres undefined)	20µM	i	i	i	i	i
Cc1ccc(C)c(S(=O)(=O)N(C)Cc2cccs2)c1	?	i	i	nt	?	i
O=C(COc1ccc(Cl)cc1)NCC(c1cccs1)S(=O)(=O)c1ccc(F)cc1 (centres undefined)	?	nt	i	i	nt	i
CCN(CC)C(=O)CSc1nc(N)c(C(=O)Nc2ccc(OC)cc2)s1	i	i	i	nt	i	i
CCOC(=O)C1=C(COC(=O)c2ccc([N+](=O)[O-])s2)NC(=O)NC1C (centres undefined)	20µM	nt	i	i	i	i
Cc1cc(C)c2oc(-c3cccc(N)c3)nc2c1	11µM	i	i	i	i	i
CCCNC(=O)c1noc2c1CCc1cc(OC)ccc1-2	13µM	i	i	i	i	i
CCCn1c(C)cc(C(=O)COc2ccc(-c3nnco3)cc2)c1C	28.2µM	i	i	i	i	i
Cc1cc(C2=NNC(=NC3CC3)SC2)c(C)n1-c1ccccc1	i	i	i	?	i	i
Cc1nc(NC(=O)c2ccccc2)sc1-c1cc(C(=O)N2CCOCC2)nn1Cc1ccccc1	i	nt	nt	i	i	i
Nc1cc(=O)nc(SCC(=O)Nc2ccc(F)cc2)n1-c1ccc(Cl)cc1	?	nt	i	i	nt	i
SMILES	TDP43 rescue	Mito fusion act	ERG-DNA inh	FUS suppressor	aSyn yeast inh	Abeta rescue
CCc1ccc(CN2CCCC(C(=O)Nc3ccccc3-c3ccc(OC)cc3)C2)o1 (centres undefined)	i	i	32µM	i	i	i
CCc1cc2c(SC(C)C(=O)NC3CCCC3)ncnc2s1 (centres undefined)	35µM	nt	i	i	i	i
CCOc1ccc(C(=O)N(Cc2nc(-c3cccc(C)c3)no2)C(C)C)cc1	?	nt	i	i	nt	i
COc1cccc(-c2nc(SCC(=O)N3CCc4ccccc43)c3c(=O)n(C)c(=O)n(C)c3n2)c1	i[9.22 µM]	nt	i	i	nt	i
COc1ccc(S(=O)(=O)N2CCC(c3nnc(-c4ccccc4C)o3)CC2)c(OC)c1	i	nt	i	32µM	nt	i
NC(=O)c1cc(Cc2ccccc2)sc1NC(=O)c1ccco1	?	16µM	i	i	i	i
Cc1ccc(-c2cc(-c3n[nH]c(=S)o3)c3ccccc3n2)cc1	?	?	i	i	i	i
O=C(O)CSc1ncnc2c1oc1ccccc12	i	i	i	i	i	i
CC(=O)O[C@H]1[C@H](OC(C)=O)C[C@]2(OC(C)=O)C[C@H]1OC2=O	nt	nt	nt	i	nt	nt
CCS(=O)(=O)c1ncc(Cl)c(C(=O)N2CCN(c3ccc(OC)cc3)CC2)n1	13µM	nt	i	i	nt	i
COc1cccc(C2CC(c3cccs3)=NN2C(=O)c2ccco2)c1O (centres undefined)	25µM	?	i	i	?	i
O=C(CNS(=O)(=O)c1ccc(F)cc1)N1CCN(c2ccccn2)CC1	nt	nt	nt	i	nt	nt
Cc1ccc(N2CCN(C(=O)c3nn(C)c4c3CS(=O)(=O)c3ccccc3-4)CC2)c(C)c1	?	11µM	i	22µM!	i	i
O=C(CCCN1CCC(O)(c2ccc(Cl)cc2)CC1)c1ccc(F)cc1	?	11.6µM!	i	i	i	i
CC1=C(C(=O)Nc2ccc(C)cc2Cl)C2(CCCCCC2)OC1=O	i	nt	i	i	nt	i
N#Cc1ccc(S(=O)(=O)N2CCC(Oc3cccc(C(F)(F)F)c3)CC2)cc1	i	nt	i	i	nt	i
CCOc1ccc(NC(=O)CC2C(=O)N(c3ccc(OC)cc3)C(=O)N2C2CCCCC2)cc1 (centres undefined)	i	nt	i	39.8µM	nt	i
COc1ccc(C=CC(=O)c2ccc(OC)c(OC)c2O)cc1OC	12.6µM	nt	i	i	?	i
COc1ccc(-c2cc(-c3ccccc3)nc(-c3ccc4c(c3)NC(=O)CO4)c2)cc1	13µM	i	i	i	nt	i
COc1cccc2cc3c(nc12)C[C@@H]1CCCC(=O)N2CCC[C@@]12C3	nt	nt	nt	i	nt	nt
CN(C)c1cc(-c2ccc(C#N)cc2)oc(=O)c1Cl	i	i	i	i	i	i
CCOC(=O)CS(=O)(=O)c1nc(-c2ccc(F)cc2)cc(C(F)(F)F)n1	22.4µM	i	i	i	i	i
S=c1[nH]nc(-c2cc(-c3ccccn3)nc3ccccc23)o1	3.2µM	i	i	i	i	i
